The source of these data is PubChem BioAssay AID1159606 (Sanford-Burnham Center for Chemical Genomics, 2016).

Each structure is given as a SMILES string. Values joined by “and” are separate entries in the source; they are usually repeats but may differ in a detail not shown here. Identical values can stand only once. About 7,300 (2%) of roughly 360,000 compounds were called active. No stated cut-off is given here; in the data, active means inhibition above about 50%; inactive means the rest. Only a selection was taken, and actives are over-represented in it overall.

One may read the inhibition as the relative decrease from the control value, in per cent.

This experiment is described as follows: inhibitors of TWEAK-Fn14 signaling, primary screen, luciferase reporter cells, uHTS (AID 1159606). The conditions noted are these: TWEAK-stimulated Fn14 reporter cells, luciferase luminescence, 8 h; at 10 µM; stronger effect = higher value. (In general: In a reporter assay the amount or activity of a reporter protein is the signal.)
Turning to `COc1ccc(NC(=O)C2C3CCC(O3)C2C(=O)O)cc1OC` (stereo unspecified), the inhibition was 2.27% (inactive).

As to `Cc1cc(C)c(S(=O)(=O)NN=C2c3ccccc3[C@H]3Cc4csc[n+]4[C@@H]23)c(C)c1`, the inhibition is 13.8% (inactive).

In the case of `Cc1ccccc1OCC(=O)NNC(=O)c1cc(S(=O)(=O)N(C)C)ccc1N1CCCC1`, the inhibition is -9.51% (inactive).

As for `CCC(C)NC(=O)c1ccccc1NC(=O)c1ccccc1N(C)S(C)(=O)=O` (stereo unspecified), the inhibition is -11.3% (inactive).

As for `CCOC(=O)[C@]12CCCC=C1N(Cc1ccc3c(c1)OCO3)C(=O)[C@H](CC(=O)NCc1cccs1)C2`, the inhibition was 15.5% (inactive).

`CC(=NC1CCN(Cc2ccccc2)CC1)c1c(O)[nH]c(=O)[nH]c1=O`: the inhibition was 0.57% (inactive).

In the case of `CNC(=S)N/N=C/c1ccc(N2CCOCC2)s1`, the inhibition was 7.48% (inactive).

Turning to `Cc1ccc(S(=O)(=O)c2nc(NCCCn3ccnc3)sc2Cl)cc1`, the inhibition is 80.5% (active).

`CCSc1nc(=S)n(CC)c(C)c1C(C)=O`: the inhibition is -1.72% (inactive).

For the compound `CC(C)(O)C1=C[N+](=O)CC=C1`, the inhibition is 13.1% (inactive).

On to `N#Cc1ccccc1NC(=O)c1ccc2c(c1)OCO2`, for which the inhibition is -17.5% (inactive).

Regarding `COc1ccccc1/C=C/C=N/n1c(-c2ccc(Cl)cc2Cl)n[nH]c1=S`, the inhibition is -13.9% (inactive).

With `CC1CCN(C(=O)c2ccc(S(=O)(=O)Cc3cc(F)ccc3F)c([N+](=O)[O-])c2)CC1`, the inhibition is 83.4% (active).

Consider `COC(=O)c1c(-c2ccc(C)cc2)csc1N`, for which the inhibition was -2.01% (inactive).

As to `CCCCc1ccc(NS(=O)(=O)c2cccc(C(=O)N3CCCN(C)CC3)c2)cc1`, the inhibition was 13.3% (inactive).

Consider `Cc1cccc(NC(=S)NCCc2ccc(F)cc2)c1C`, for which the inhibition was 3.93% (inactive).

`O=C(NCC(c1ccco1)N1CCc2ccccc2C1)c1ccccc1Cl` (stereo unspecified): the inhibition was -3.94% (inactive).

As for `CCCCN(CC)C(=O)C1CCCN(S(=O)(=O)c2cccc3nsnc23)C1` (stereo unspecified), the inhibition was -6.36% (inactive).

As for `COc1ccc(C(=O)N2CCCCC2c2cc(C(=O)Nc3ccccc3)no2)cc1` (stereo unspecified), the inhibition was -7.61% (inactive).

Regarding `Cc1oc2cc([N+](=O)[O-])c(O)c([N+](=O)[O-])c2c1C(=O)c1ccc(Br)cc1`, the inhibition was 20% (inactive).

On to `Cc1ccc(-c2noc(CSc3nnc(-c4ccncc4)n3-c3ccc(F)cc3)n2)cc1`, for which the inhibition is 1% (inactive).

In the case of `COC(=O)[C@H]1[C@H]2C[C@H]3c4[nH]c5ccccc5c4CCN3C[C@@H]2CC[C@@H]1O`, the inhibition is 27.2% (inactive) and 5.66% (inactive).

Turning to `CSc1ccccc1NC(=O)COC(=O)CCCOc1ccc(C)cc1`, the inhibition was -5.19% (inactive).

`CN(Cc1ccccc1)C(=O)[C@@H]1CCCN1C(=O)[C@@H]1CCCN1C(=O)c1c(F)cccc1F`: the inhibition was 12.3% (inactive).

For `Brc1ccc2ncnc(NCc3cccnc3)c2c1`, the inhibition is 62.2% (active).

As for `CC(=O)c1sc(N/N=C/c2ccc(C(C)C)cc2)nc1C`, the inhibition was -16.6% (inactive).

As to `O=c1oc2ccccc2cc1-c1cn(-c2ccccc2)c(=S)[nH]1`, the inhibition is 107% (active).

`Cc1cccc(NC(=O)C2CC(=O)OC23CCCC3)c1` (stereo unspecified): the inhibition was 14.4% (inactive).

Take `Nc1ccccc1-c1nc2ccncc2[nH]1`: the inhibition was -11.5% (inactive).

For the compound `CCOc1ccc(NCCC(=O)c2ccc3c(c2)OCO3)cc1`, the inhibition is -3.49% (inactive).

For `Cc1ccc(S(=O)(=O)N(CC(=O)Nc2cccc([N+](=O)[O-])c2)Cc2ccc(Cl)cc2)cc1`, the inhibition was 51.2% (active).

Regarding `CC(C)[C@H](NC(=O)c1ccccc1F)C(=O)Nc1cccc(S(=O)(=O)N2CCOCC2)c1`, the inhibition is 12.8% (inactive).

As to `CC(C)C(NC(=O)C1CCC(C(C)(C)C)CC1)C(=O)NCCCN1CCCCC1` (stereo unspecified), the inhibition is -11.2% (inactive).

With `CCCCCn1nnnc1-c1nc2cc3ccccc3cc2[nH]c1=O`, the inhibition is -12.3% (inactive).

In the case of `O=C(CCCN1C(=O)C(c2ccccc2)Oc2cccnc21)Nc1ccccc1Br` (stereo unspecified), the inhibition was -8.78% (inactive).

In the case of `O=C1c2ccccc2C2=Nc3ccccc3SC(c3ccccc3F)C12` (stereo unspecified), the inhibition was 59.2% (active).

As to `O=C(Nc1nc(-c2ccc3c(c2)OCO3)cs1)c1ccncc1`, the inhibition was 57.8% (active).

`Cc1ccc2nc(NC(=O)C3CCN(S(=O)(=O)c4ccc5c(c4)oc(=O)n5C)CC3)sc2c1`: the inhibition is 61.3% (active).

Regarding `CCOCCCNC(=O)C(NC(=O)CNC(=O)c1ccccc1)c1ccc(OC)cc1` (stereo unspecified), the inhibition is -12.7% (inactive).

For `Cc1nc2cc(NC(=O)Nc3cccc(F)c3)ccc2n1C`, the inhibition is 81.1% (active).

As to `CC(=O)Cn1cnc2c(cnn2-c2ccccc2)c1=O`, the inhibition is 4.23% (inactive).

On to `Cc1ccc(C)c(N2CCN(C(=O)CCCn3c(=O)c4cccn4c4cccnc43)CC2)c1`, for which the inhibition was -17.6% (inactive).

In the case of `O=C(Nc1cccc(F)c1)[C@@H]1CCCN1`, the inhibition was -1.09% (inactive).

Regarding `Oc1c(Br)cccc1/C=N/Nc1c(F)c(F)c(F)c(F)c1F`, the inhibition is 71.5% (active).

For `Cc1ccc(NC(=O)Cc2nc(COC(=O)C(C)NS(=O)(=O)c3ccc(C)cc3)cs2)cc1` (stereo unspecified), the inhibition was -7.54% (inactive).

On to `Nc1nc2c(Br)ccc(Br)c2cc1C(=O)NCCc1ccccc1`, for which the inhibition was 14.3% (inactive).

`O=c1c(/C=N/O)coc2ccc(Cl)cc12`: the inhibition is -3.08% (inactive).

For the compound `Cc1ccccc1S(=O)(=O)NC(=O)C1(C)CCN1C(=O)C1(c2ccccc2)CCCC1` (stereo unspecified), the inhibition is 0.78% (inactive).

`COc1ccc2cc(C(=O)NCC3CCCO3)[nH]c2c1` (stereo unspecified): the inhibition was -11.1% (inactive).

Take `COCCNC(=O)c1ccccc1-c1nc(-c2ccccc2Cl)no1`: the inhibition is -18.8% (inactive).

On to `Oc1cc(O)c2c(c1)OC(c1ccc(O)c(O)c1)C(O)C2` (stereo unspecified), for which the inhibition was -8.69% (inactive).

For `CCOC(=O)N1C(=O)C[C@](Sc2ccc(C)cc2)(C(=O)OC)[C@H]1c1ccccc1`, the inhibition is 14.7% (inactive).

As for `C=CCC[C@@H](CCCCC)OC(=O)/C=C/[C@@H](O)[C@H](O)C[C@H](O)CC=C`, the inhibition was 2.81% (inactive).

Regarding `COc1cc2c(C(=O)O)c(C)n(C)c2c2ccccc12`, the inhibition was 14% (inactive).

Take `O=C(CSC(=S)N1CCOCC1)c1ccccc1`: the inhibition is 71.9% (active).

With `N#CCC(=O)Nc1ccc(C(=O)OCC(=O)Nc2sc3c(c2C#N)CCCC3)cc1`, the inhibition was -31.7% (inactive).
